Screening results deposited in PubChem BioAssay by National Center for Advancing Translational Sciences (NCATS).
Only some compounds are listed: those with a hit (about 4.7% of all), similar ones and a draw of the others.
TRHR enhancer: TRH receptor (human) allosteric enhancement | P34981 | TRHR cells, fluo-8 calcium fluorescence, EC20 TRH enhancement | actives 0.66% (n = 360,000) | enhancement, % at 2 µM; in the data active = enhancement above about 30%; also: 0% is about no effect
Target sequence (P34981 whole entry, looked up): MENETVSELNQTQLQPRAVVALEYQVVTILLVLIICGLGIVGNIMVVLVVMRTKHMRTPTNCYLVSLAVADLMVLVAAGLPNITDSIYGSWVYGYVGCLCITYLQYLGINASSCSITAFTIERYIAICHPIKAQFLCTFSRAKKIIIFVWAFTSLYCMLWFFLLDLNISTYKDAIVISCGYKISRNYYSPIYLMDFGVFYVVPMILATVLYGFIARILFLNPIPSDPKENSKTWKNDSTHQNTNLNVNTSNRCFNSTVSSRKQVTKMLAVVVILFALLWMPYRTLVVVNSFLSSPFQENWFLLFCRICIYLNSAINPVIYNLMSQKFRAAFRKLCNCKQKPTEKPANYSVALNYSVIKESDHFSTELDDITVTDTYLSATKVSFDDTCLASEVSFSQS
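Enhancer read-out: after compound pinning and an initial kinetic agonist-mode read, an EC20 of TRH (10 nM final) was injected and fluo-8 calcium signal (Ex 480/Em 530) followed at 1 s/cycle for 100 cycles in TRHR-expressing cells.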
D1 antag: human D1 dopamine receptor antagonism; P21728; HEK293 TREx D1 cells, calcium flux, dopamine EC80; active compounds read low; activity change, negative = inhibition, % at 10 µM; actives 3.2% (n = 360,000); AID 504652; in the data active = activity change below about -30%; also: % is scaled to controls: 0 for no effect and ±100 for the full control effect
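Antagonism measured as reduced calcium response to an EC80 dopamine addition following 180 s compound pre-read; cells were inducible HEK293 Trex D1 plated overnight at 30 C, read kinetically at 1 cycle/sec.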
TRHR ag: activates the human TRH receptor; P34981; TRHR cells, calcium flux fluo-8, FDSS agonist mode; activation, % at 2 µM; actives 0.18% (n = 360,000); AID 493084; also: 0% is about no effect
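Steps: seed TRHR cells overnight; add fluo-8 no-wash Ca dye, RT 30 min–1.5 h; record 10 s baseline; pin-transfer compounds; monitor fluorescence 1 cycle/s for the agonist window. Calcium increases flag candidate agonists.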
D1 ag: activates the human D1 dopamine receptor; P21728; HEK293 T-REx D1 cells, calcium flux, agonist mode; activation, % at 2 µM; actives 1% (n = 360,000); also: 0% is about no effect
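Tetracycline-induced HEK293 TREx D1 cells, force-coupled to calcium signalling, were dye-loaded with a no-wash calcium kit. Compound was pin-added after a 10 s baseline. Fluorescence was read kinetically at 1 cycle/s for 180 s, with calcium rises flagged as agonism.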
D1 potentiator: potentiators of human D1 dopamine receptor; actives 0.036% (n = 360,000); potentiation, % at 10 µM; HEK293 TREx D1 cells, calcium flux, dopamine EC20 potentiation; P21728; in the data active = potentiation above about 30%; also: 0% is about no effect
The depositor's hits bear a star; x = not tested or not shown; ! = a repeat was not active. Rule as the data show it, unless noted: active = activation above about 30%; inactive = the rest.

SMILES	TRHR enhancer	D1 antag	TRHR ag	D1 ag	D1 potentiator
COc1ccccc1CNC(=O)c1cnc(N2CCCC2)nc1C	-2	-1	1	4	-1
CCOC(=O)c1c(CSCc2ccccc2)oc2ccc(O)c(CN(C)C)c12	-9	1	0	36*	-3
CC1CCN(CC(=O)N2c3ccccc3CC2C)CC1 (stereo not drawn)	0	1	-2	5	-2
CCCOc1ccc(C(=O)Nc2cc3c(cc2N2CCCCC2)n(C)c(=O)n3C)cc1	-1	-10	0	1	0
N=c1oc2cc(O)ccc2cc1C(=O)Nc1nc2ccccc2s1	2	7	3	6	-10
Cc1ccccc1NS(=O)(=O)c1ccc(Br)s1	10	-21	-2	50*	1
Clc1ccccc1CNCCCSc1nnnn1-c1ccccc1	-1	1	0	31*	-1
CCN1CCN(c2cc(C)c3cc(NC(=O)/C=C/c4cccc(Cl)c4)ccc3n2)CC1	4	-36*	0	10	-1
COc1ccc(CC(=O)Nc2ccc(S(=O)(=O)Nc3ncccn3)cc2)cc1	-2	5	0	2	6
C[C@@H]1C[C@H](O)c2cc(Cl)ccc2N1	-8	10	0	0	0
Cc1ccc(C)c(S(=O)(=O)c2nnn3c2nc(NC2CCCC2)c2sccc23)c1	-8	-24	0	2	-5
Cc1ccc(-n2c(C)cc(/C=N/NC(=O)Cn3c4ccccc4c(=O)c4ccccc43)c2C)cc1	33*	7	-1	1	6
O=C(NCc1cccnc1)c1ccc(Br)o1	1	-32*	0	0	-6
CC(OC(=O)CCCN=C1NS(=O)(=O)c2ccccc21)C(=O)Nc1ccc(F)c(F)c1F (stereo not drawn)	-2	-1	-1	33*	-3
CCOCCCN1C(=O)CN(C2CCCCCC2)C(=O)C1c1ccc(OC(C)C)c(OC)c1 (stereo not drawn)	-1	-38*	-1	-4	-2
CCOC(=O)c1c(C)oc2nc(C)nc(NCCc3ccc(OC)c(OC)c3)c12	22	0	0	2	0
CCC1CN(C(=O)N2CCC(C(=O)N3CCN(c4ccccc4F)CC3)CC2)c2ccccc2O1 (stereo not drawn)	-2	0	0	2	1
N#C/C(=C\c1ccc(N2CCOCC2)c([N+](=O)[O-])c1)c1nc2ccccc2[nH]1	-5	-26	0	1	-7
Cc1csc2c(N3CCN(C(=O)Nc4ccccc4)CC3)ncnc12	4	-4	0	10	-14
CC(=O)c1ccc(NC(=O)CCCc2nc(-c3cccc(C)c3)no2)cc1	-2	5	0	3	2
Cc1ccc(CC(NC(=O)c2ccccc2)C(=O)NCC(=O)O)cc1 (stereo not drawn)	35*	-2	0	0	5
CC(Sc1nc2ccccc2n1C)C(=O)Nc1ccc(N2CCOCC2)cc1 (stereo not drawn)	7	-1	-1	0	0
CCN(CC)CCCNC(=O)CCCn1ncn2c(cc3occc32)c1=O	3	16	0	-1	-5
COc1ccc(Cn2c(SCc3ccc(C(=O)NC(C)C)cc3)nc3cccnc32)cc1	10	4	0	-1	2
Cc1ccccc1CC(=O)NCCN1CCCCC1	-3	2	1	3	0
O=C(Nc1ccc(Cl)cc1)Nc1ccc(S(=O)(=O)Nc2ncccn2)cc1	0	-60*	0	3	3
CCCCn1c(=O)cc(N2CCOCC2)[nH]c1=O	-8	-46*	0	3	-7
Cc1ccccc1OCC(O)CN(CCO)Cc1ccccc1 (stereo not drawn)	-8	-47*	0	1	-1
O=C(Nc1cc(Cl)cc(Cl)c1)C1CCC(=O)N1Cc1ccccc1Cl (stereo not drawn)	40*	-20	-1	27	-11
